Out of some 31,000 sequences screened, about 1,400 (4.5%) were called active. The sample as a whole holds a higher share of actives than the screen did. Unmarked numbers belong to inactive results.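 How the source made its calls: active means median seed-adjusted z-score above 1 or below -1; inactive means the rest.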

A short description of the assay: Novel Modifiers of Survival Motor Neuron (SMN) Protein: Gene Identification via Genome-wide siRNA Screen.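 Further: luminescence tracks full-length SMN protein made from the SMN2 reporter.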 The following applies: HEK293T SMN2-luciferase reporter, siRNA knockdown, 72 h; actives lie on both sides. A digest of the protocol:
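Steps: spot 1 pmol siRNA, add Lipofectamine RNAiMax in serum-free DMEM, seed HEK293T SMN2–luciferase reporter cells; incubate 72 h at 37 °C; add ONE-Glo; normalize luminescence to control siRNA, log10, MAD. Candidates: |MAD| > 1.0.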
In the case of GGACUCCCAUCAGUUCCUATT against MFSD4, the median seed-adjusted z-score is -1.89 (active).

On to AGUUGUAAAUUUACAAAGATT against UNC119, for which the median seed-adjusted z-score is 0.171. For the sequence CCACAAGGGUUAUCUGUCATT against MAPK4, the median seed-adjusted z-score was 0.235. For the sequence GCCCAUGUCCCAAAUCACATT against PDE4A, the median seed-adjusted z-score was -0.147.

Consider GGAACUUUUUCGUCGGUAUTT against RNGTT, for which the median seed-adjusted z-score is -1.55 (active). For UUCUCUCCCUAAUAAAAAUTT against AVPR2 the value was -0.262; for AGACCGCACUGACAGAGGATT against BAIAP2, -0.0497; for CAGGCUACAGUGAACAGAATT against GNL1, 0.154. GCAGAAGACUAGAGAGACUTT against ABCC5: the median seed-adjusted z-score was 0.00533. Turning to ACGUGGAAGUGACCCGGAATT against MTX1, the median seed-adjusted z-score was -0.159. CAACAUUGGAAAAUACAGATT against LAP3: the median seed-adjusted z-score is 0.0175. With CACUGAAUGUGAGAGCUGUTT against HRC, the median seed-adjusted z-score was 1.06 (active). For GCAUUUCGCUGUACAAGUUTT against IPO4 the value was -0.0188; for GCAGGCUAAUCGCAAUGAATT against ANXA13, -0.467; for GGCCUAUUUCCAAACCGAUTT against RICS, 0.665.

For the sequence CCAUCUCAGGAGUUAGCUATT against ZNF281, the median seed-adjusted z-score is 1.19 (active). With CCAUCCCACUGGUCACAUUTT against SLC7A8, the median seed-adjusted z-score was -0.134. For GGACGGUACUACAGUGUAATT against HDAC8 the value was 0.835; for GCCCAGGAAAGAUAAGGCATT against PTH1R, -0.521. The value for GAACAUUUCCAAGUCUGUATT against YSK4 was -0.181; that for GCAAUGCCCUCUAUCAAUATT against IP6K1 was -0.317; that for GGUUUUUCCGCCAACUAGATT against CAPS was -1.25 (active). For CAGUUGCAACUCUUCGUGATT against ALB the value was -0.153; for CACAAUGAGUUAACUGAUATT against LILRB4, -0.104; for GAAGUUCGGUCGAACCACATT against CST5, 0.466. With GGACAUUCGUCAGAUUUAUTT against TEAD1, the median seed-adjusted z-score is 1.31 (active). Consider GAACAACCUGGAGAAAUAUTT against ENDOG, for which the median seed-adjusted z-score is -0.336.

Take CCAAACGAUUUAUACCUAATT against IPMK: the median seed-adjusted z-score is -0.00138. As to CGUUAUCUUCAUCACCUAUTT against ABCC10, the median seed-adjusted z-score was -1.56 (active). The value for CGAGACUACUAAAGAAACATT against DDX18 was 0.241; that for CCAUGCUCCAGUUAUCUUUTT against SLC10A6 was -0.803; that for GACUUACCUUCUGAGCAUATT against ZNF792 was 0. Regarding AAAUUAGAGUGAACAAGAATT against NFIC, the median seed-adjusted z-score was 0.72. For the sequence GAACAGUCCCUGGUUCCCATT against ECSIT, the median seed-adjusted z-score is -0.116. For GGUAAACGAGAUCAACUUUTT against DVL3 the value was -0.57. For GACUAUCUUUUUAGGCAAATT against BRIP1 the value was 0.312; for CAAACUUCCCGAUAGAGAATT against CTDP1, -2.29 (active); for GCACUAUAUGAAUACGCAATT against AUP1, 0.305. For GGAGUUCCAAUGGAAGUUATT against PSMD14 the value was 0.375; for CUGUUUAGCUUCAUGCAAATT against ARID3C, -1.32 (active); for CGAACGAGCUAUCACAGAATT against TFB1M, 0.172. For GAGCAGUACUGGGAAGAGATT against CARD14, the median seed-adjusted z-score was -0.104. As for GUGCUAACUCAAUUCCAUATT against SSBP3, the median seed-adjusted z-score is 0.00592. The value for CAGAUUACGUUUAUAAGAATT against ZNF274 was 0.452; that for GACUUGAAGAUGCUAAUCATT against TIPIN was 0.

For GCUCAGAUGUUAUUCGGGATT against SKIV2L, the median seed-adjusted z-score was 0.209. With AGAUAGUUCUGGAACUGGATT against HES2, the median seed-adjusted z-score was -0.186.

Regarding CGCAACUCUUUACACCGUATT against SAMHD1, the median seed-adjusted z-score was -1.33 (active). Take CCUCAGAACCGGCAAGAAATT against TNFAIP1: the median seed-adjusted z-score was 0.0766. The value for GGUCCAUCCAAAUUGUGGATT against CYP21A2 was -0.26; that for GCAGAGUCAUGACCAGGGATT against CHST6 was 0.372; that for GGGCAGUUCUUGCAACCAUTT against ALDH1A2 was 0.564. Take CAGACUAAACUAUAGCGAUTT against SENP6: the median seed-adjusted z-score is -1.03 (active).

With GGAUCUGACAGACAAUGAUTT against ABCC3, the median seed-adjusted z-score was -0.549. In the case of CAUCCAAGAUUAUAGUGGATT against PNLIP, the median seed-adjusted z-score was 0.385. Regarding GGAGACUAGUAAGCACUAUTT against JARID1B, the median seed-adjusted z-score was 0. The value for GCAUUAGGUUCACUAAAUATT against GPR160 was -0.278; that for AGUUCUUCCUAAUCCGAGATT against DOLPP1 was 0.00977; that for CCAGGGACCAAGAGAAAGATT against RCE1 was -1.19 (active). For CAAUUAAGUUGGAUCCUUUTT against WARS2, the median seed-adjusted z-score was 0.21. Regarding AGAACUUGAUGCUCCGAGATT against ITGA7, the median seed-adjusted z-score was 0.13. Consider GCAUGUUCCAGAUCUAUCATT against DRD5, for which the median seed-adjusted z-score is -0.18. Regarding AGACCUGCGUGGUGCACUATT against FKBP1A, the median seed-adjusted z-score was 0.113. Regarding CGCUCCUUGUCAAAAGAAATT against KCNS3, the median seed-adjusted z-score was 0.103. For the sequence CCACUAAACUGCGAGAGAATT against CEBPD, the median seed-adjusted z-score is -0.101. For GGGAAGCACUGGUCGAAGATT against DTD1 the value was -1.58 (active).

As for CCAGGUCACGAGUCAAGUATT against KTI12, the median seed-adjusted z-score is 0.0814. As for GGAUGCACUUCUAAACUCATT against AKR1D1, the median seed-adjusted z-score was 0.211.

Consider GAAUUAAAGAUUUGGUUGATT against EFCAB1, for which the median seed-adjusted z-score was -0.719. In the case of CAGUGUCCCUAUGAAGGGATT against SRMS, the median seed-adjusted z-score is -1.58 (active). The value for CCACAAUAUCUCUAACAGATT against GUCY1A2 was -0.186; that for GAGAGUGCCUUACACCAAATT against HOXD13 was 0.116. Consider UGACGACACUGACCGCAGATT against UBE2S, for which the median seed-adjusted z-score is 0.348. GACAGACUGUGCAUAUGUATT against GPR15: the median seed-adjusted z-score was 0.101.

On to GUACCUUUUCCAAACCAAATT against SETD8, for which the median seed-adjusted z-score was -1.52 (active). On to CGAACUCCGCUUUUUCUUATT against FZD7, for which the median seed-adjusted z-score was -0.159. As to UGGACUUCGUGGUUCAGCATT against SULT1A1, the median seed-adjusted z-score was -0.26. For CUGUACAACGUCAACCUCATT against SCNN1D, the median seed-adjusted z-score is -1.8 (active).

Consider UCAUCGGCGUGAUCGUGUATT against CACNG8, for which the median seed-adjusted z-score is 0.214.

As for CCCAUAAUAUCAUUGAGAATT against SREBF2, the median seed-adjusted z-score is -0.606. As to CAUGAACAGUUUAUCGUAATT against FMR1, the median seed-adjusted z-score is 0.504.

With CGGCAGACACUGAACAUCATT against SLC6A18, the median seed-adjusted z-score is 0.148. As to GGAUAGCACAUGAUACAGATT against GAN, the median seed-adjusted z-score was -1.07 (active). CGACAGAGGCAGACACAGATT against BATF: the median seed-adjusted z-score is -0.0501.

On to GGAGAUAGAACCUUCCAGATT against HLA-B, for which the median seed-adjusted z-score was -0.355. With GGAUUGAAGAUACUACAAATT against THOC1, the median seed-adjusted z-score is -3.04 (active). For GGAUCUUGAAUUCAACUAUTT against TLR8 the value was 0. With GCUCCAAUGUCUACAGAAATT against MRGPRE, the median seed-adjusted z-score was -0.65. The value for CAACCACAAUGUUCGUAAATT against GBF1 was -0.162. The value for GACCCGCUUUCUACCGUUATT against ENTPD4 was 0.324; that for UCAAGGCCCUGUGCGCUAATT against PPP4C was 1.15 (active); that for GGACGAGACUCAGAGUCAUTT against CD93 was -0.0879. The value for GGUACUUCGUGAUCCGCAUTT against NECAP2 was -0.539; that for GAUUGAUAGAGACAAUUCATT against RNGTT was -1.55 (active); that for CCUUCUUCUGGAUACCGAUTT against ABCA9 was -0.139. In the case of CAACUAUAGUGCUCCCAGUTT against ZFP36L1, the median seed-adjusted z-score is -0.933. Consider CACCUGUUCUAUCACAGUATT against NOP2, for which the median seed-adjusted z-score is 1.15 (active). On to GAAACUCUCUUCAAGUCUATT against CKB, for which the median seed-adjusted z-score is -0.236. For GGAAGUAUCAGAUCUUGAATT against CYFIP2, the median seed-adjusted z-score was -0.322.

With GCAAGUCGUGAAACUAUAATT against YEATS4, the median seed-adjusted z-score is 0.905. Regarding GGACAACAACUGAAAUGUATT against ZIM3, the median seed-adjusted z-score is -0.02. For CAGCAAACCUUUGACCAGATT against U2AF2, the median seed-adjusted z-score is 2.14 (active). In the case of CCAUCAUCCCUAAGCGAAUTT against REXO1, the median seed-adjusted z-score is -0.748. For CAAGAUGCUGGAUAAGGAATT against GYS1, the median seed-adjusted z-score is 0.874. The value for GAGUUAUGGUGAACCCACATT against CDKN2B was 0.0154; that for CGACCAUCAUGGAAAACAUTT against ABCB8 was -0.558. Turning to CAAGGUAUUAUGCAACGUATT against FLG, the median seed-adjusted z-score is 0.221. For GCAUCGCCCUGAUGAGUAATT against ADCY7, the median seed-adjusted z-score is -0.0202.

The record behind these values is PubChem BioAssay AID1347426 (Functional Genomics Laboratory (NCATS/FGL), 2020).
